Nrf2 block – Nrf2 qHTS screen for inhibitors; A549 ARE-Fluc reporter, luciferase luminescence, 18-24 h; hit rate 2.1% among 360,000; Potency, µM (series often up to 46 µM), inactives show top-dose activity change, negative = inhibition, usual class: inhibitors; note: % is set by controls: 0 for no effect and ±100 for the full control effect; nearly all actives have a fitted effect of over 60% in size
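Two sequential reads on A549 ARE_Fluc cells exposed to compound for 18-24 h: a CellTiter-Fluor fluorescence read for viability, then a luciferase luminescence read for Nrf2/ARE activity.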
A549 tox – Nrf2 qHTS screen for inhibitors: counterscreen for cytotoxicity. A549 ARE-Fluc cells, CellTiter-Fluor viability, 18-24 h. Potency, µM (series often up to 46 µM), inactives show at the top dose activity change, negative = cytotoxicity, most hits filed as inhibitors. hit rate 0.16% among 390,000; note: % is set by controls: 0 for no effect and ±100 for the full control effect
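Cytotoxicity counterscreen: CellTiter-Fluor fluorescence was measured in A549 ARE_Fluc cells after 18-24 h of compound exposure in a concentration series. The subsequent BugLite luminescent read reports ARE-luciferase activity.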
Nrf2 activator – qHTS of Nrf2 Activators. AREc32 ARE-luciferase reporter (MCF7-derived line), luminescence, 24 h. Potency, µM (titrated, usually from 46.1 µM), inactives show at the highest dose activation, hits mostly activators. hit rate 0.31% among 410,000. AID 624171, 2012; note: % of control where 0% means no effect; nearly all actives have a fitted effect of over 65% in size
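AREc32 cells carrying an ARE-driven firefly luciferase, 1000 cells/well in OPTI-MEM with 5% FBS, dosed after overnight attachment and incubated 24 hr at 37 deg C. Steady-Glo luminescence read after 30 min at RT.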
TGFb inhibitor – qHTS for Inhibitors of TGF-b. hit rate 1.2% among 410,000. HepG2 CAGA-GFP TGF-b/SMAD3 reporter, GFP fluorescence, 18 h; TGF-beta stimulated, 500 pg/mL final. Potency, µM (doses to about 46.1 µM), inactives show at the top dose activity, negative = inhibition, most hits filed as inhibitors; note: % is set by controls: 0 for no effect and ±100 for the full control effect; nearly all actives have a fitted effect of over 65% in size
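HEPG2 CAGA-GFP reporter cells (1000/well, DMEM with 1% FBS) received compounds, then recombinant TGF-beta at 500 pg/mL final for 18 hours at 37 degrees C. Per-cell GFP summed per well was normalised to unstimulated and stimulated DMSO controls before curve fitting.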
HepG2 tox-1 – qHTS for Inhibitors of TGF-b: Cytotox Counterscreen; HepG2 CAGA-GFP viability, ATP luminescence, 18 h; hit rate 0.76% among 410,000; Potency, µM (titrated, usually from 46.1 µM), for the others: at the top dose activity change, negative = cytotoxicity, actives largely listed as cytotoxic; AID 588856, 2011
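CellTiter-Glo luminescence gave cytotoxicity after 18 hours at 37 degrees C. The cells were HepG2 CAGA-GFP in 1% FBS DMEM, stimulated with 500 pg/mL TGF-beta after compound addition. %Activity was normalised to no-cell wells (complete cell-killing) and DMSO (no toxicity), and curves were fitted and classified.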
TGFb confirm – qHTS for Inhibitors of TGF-b: Confirmation of Cherry Picks; shares compounds with TGFb inhibitor; HepG2 CAGA-GFP TGF-b reporter, GFP fluorescence, 18 h; cells stimulated with TGF-beta, 500 pg/mL; Potency, µM (doses to about 46.1 µM), without a hit: top-dose activity, negative = inhibition, most hits filed as inhibitors; hit rate 63% among 1,600; AID 720534, 2013; note: % is set by controls: 0 for no effect and ±100 for the full control effect; nearly all actives have a fitted effect of over 65% in size
HepG2 tox-2 – qHTS for Inhibitors of TGF-b: Cytotox Counterscreen for Cherry Picks. Potency, µM (series often up to 46.1 µM), for the others: at the highest dose activity, negative = cytotoxicity, usual class: inhibitors. shares compounds with TGFb inhibitor. HepG2 CAGA-GFP viability, ATP luminescence, 18 h; cells stimulated with TGF-beta, 500 pg/mL. AID 720535, 2013. hit rate 27% among 1,600; note: % is set by controls: 0 for no effect and ±100 for the full control effect; nearly all actives have a fitted effect of over 70% in size
TGFb CCL64 inh – qHTS for Inhibitors of TGF-b: CCL64 Cells Orthogonal Assay for Cherry Picks. shares compounds with TGFb inhibitor. CCL64 CAGA-GFP reporter, TGF-b stimulated, GFP fluorescence, 18 h. Potency, µM (titrated, usually from 46.1 µM), without a hit: top-dose activity, negative = inhibition, usual class: inhibitors. hit rate 41% among 1,600. AID 720536, 2013; note: nearly all actives have a fitted effect of over 65% in size
TGFb COP inh – qHTS for Inhibitors of TGF-b: Hit Validation in HepG2 Cells using COP promoter | HepG2 COP-GFP TGF-b reporter, GFP fluorescence, 18 h; cells stimulated by added recombinant TGF-beta | hit rate 3% among 1,600 | Potency, µM (titrated, usually from 46.1 µM), inactives show top-dose activity, negative = inhibition, most hits filed as inhibitors | shares compounds with TGFb inhibitor; note: nearly all actives have a fitted effect of over 70% in size
* = called active by the depositor; ? = inconclusive; · = no result shown; ! = not confirmed by another sample; [ ] = dose if it differs, or a comment. The list is not random: actives were taken first. Their share in the collection is about 3.6%. Calls come from the whole dose curve; as a rule, active = well fitted curve in the direction sought with a large enough effect; inconclusive = small, poorly fitted or top-dose-only effect, or another doubt; inactive = no such curve, though single readings can be large; an effect the other way counts as inactive or inconclusive. Potency is the fitted concentration of half-maximal effect.

SMILES | Nrf2 block | A549 tox | Nrf2 activator | TGFb inhibitor | HepG2 tox-1 | TGFb confirm | HepG2 tox-2 | TGFb CCL64 inh | TGFb COP inh
COc1ccc(-c2coc3c(C(=O)NCC(C)C)cccc23)c(C)c1 | · | · | -2% | ? | -28% | 13µM* | ? | ? | 45%
O=C(CCCOC(=O)c1ccc(O)cc1O)c1ccc(F)cc1 | 3% | 0% | 0% | 0% | -41% | · | · | · | ·
O=C(Nc1nnc(-c2cccs2)o1)c1cc(-c2ccccc2)nc2ccccc12 | ? | -25% | -1% | 11µM* | -11% | 12µM* | ? | 15µM* | 27%
CC[C@]12c3[nH]c4cc(-c5ccco5)ccc4c3CCN1C(=O)[C@@H](CC(=O)NCC13CC4CC(CC(C4)C1)C3)C[C@@H]2C(=O)N1CCN(C(=O)c2ccco2)CC1 | ? | -19% | 4% | 13µM* | 0% | ? | -20% | ? | 28%
Cc1noc(C)c1NC(=O)Nc1cccc2c1O[C@H](CN(C)S(=O)(=O)c1ccc(F)cc1)[C@@H](C)CN([C@H](C)CO)C2=O | -3% | 2% | -1% | ? | -7% | · | · | · | ·
Cc1ccc(C)c(N2N=C(C(=O)Nc3ccccc3N3CCCC3)CCC2=O)c1 | ? | ? | 4% | 22µM* | -22% | 12µM* | -14% | ? | 2%
Cc1cc(C)c(S(=O)(=O)NC2CC3CCC2C3)c(C)c1 (centres undefined) | ? | ? | 3% | ? | -30% | ? | -2% | -17% | -5%
COc1ccc(-c2cnc3c(NC(C)=O)cc(-c4cccc(C(=O)NCCN(C)C)c4)cn23)cc1OC | · | · | 18% | 18% | -44% | · | · | · | ·
O/N=C1\CCCc2ccccc21 | 2% | 15% | 0% | 25% | -6% | · | · | · | ·
C=CCNC(=O)c1onc(CSc2ccc(F)cc2)c1C(=O)NCCOC | -14% | 0% | -1% | ? | 2% | -7% | 2% | 12% | -1%
COc1ccc2[nH]c3c(N4CCN(Cc5ccc6c(c5)OCO6)CC4)ncnc3c2c1 | ? | -16% | 7% | ? | -44% | · | · | · | ·
O=C1C(Nc2ccccc2)=C(NS(=O)(=O)c2ccccc2)C(=O)c2ccccc21 | 4% | 0% | 9% | 6.3µM* | -54% | ? | -29% | 4% | 2%
Cc1noc(C)c1S(=O)(=O)Nc1ccc2c(c1)C(=O)N([C@@H](C)CO)C[C@H](C)[C@@H](CN(C)Cc1ccc(C(F)(F)F)cc1)OCCCC[C@H](C)O2 | · | · | 2% | 10µM* | -47% | ? | ? | 33µM* | 68%
Cc1ccc(CNC(=O)c2cc3c(C)nc4ccccc4c3o2)cc1 | 18µM* | -2% | 0% | ? | -15% | 18µM* | -25% | -8% | 24%
COc1ccccc1C(=O)NNC1=C(C(=O)C(F)(F)F)CCC1 | -20% | -1% | 15% | ? | -41% | · | · | · | ·
Cc1ccc(-n2ncc(C#N)c2N)cc1 | 2% | 1% | 0% | 10% | -11% | · | · | · | ·
O=C(NCc1ccccc1)c1nc(S(=O)(=O)Cc2ccccc2)ncc1Cl | ? | ? | -4% | 6.3µM* | 8.9µM*! | 4.6µM* | 5.2µM* | 2.3µM* | 29µM*
COC(=O)c1sc(NC(=O)c2cc(-c3ccccc3)nc3ccccc23)c(C#N)c1C | 9.2µM* | ? | 5% | 5µM* | -46% | 4.6µM* | ? | 3.3µM* | 45%
CCOc1cc(/C=C\[N+](=O)[O-])ccc1OCC(=O)Nc1ccccc1C | ? | ? | ? | 7.9µM* | 8.9µM* | 2.9µM* | 8.2µM* | 2.9µM* | ?
COc1ccccc1-c1cnc2c(Nc3cccc(OC(F)(F)C(F)F)c3)nccn12 | · | · | 1% | ? | -36% | · | · | · | ·
O=C1NC[C@H](c2ccccc2)OC(=O)[C@@H](Cc2ccc(F)cc2)CC/C=C/C[C@H]1CC(=O)N(CCO)Cc1ccccc1 | ? | · | -5% | 11µM* | · | 21µM* | · | ? | 53%
NS(=O)(=O)c1ccc(NC(=O)c2ccc(S(=O)(=O)N3CCc4ccccc43)cc2)cc1 | -7% | 0% | 2% | ? | -2% | · | · | · | ·
CC(=O)O[C@@H](C[C@@H](C)C1=C2C[C@H](O)C3[C@@]4(C)CCC(=O)C(C)(C)C4CC[C@]3(C)[C@@]2(C)CC1)[C@H]1OC1(C)C (some centres undefined) | ? | ? | 5% | 11µM* | -24% | 13µM* | ? | ? | 52%
Cc1cccc(N(C)S(=O)(=O)c2ccc(-c3cnc(C4CC4)o3)cc2)c1 | ? | 5% | -1% | 7.9µM* | -2% | 4.6µM* | ? | 6.5µM* | 30%
O=C1CN(C(=O)c2ccco2)c2ccccc2N1 | -12% | -7% | 0% | ? | -12% | · | · | · | ·
O=C(c1ccc(Cl)cc1)c1cc([N+](=O)[O-])ccc1N1CCOCC1 | 12% | ? | -1% | 11µM* | 12% | 7.3µM* | -2% | ? | -3%

Bioassay records deposited in PubChem by National Center for Advancing Translational Sciences (NCATS).
